Tcruzi prolif – T. cruzi proliferation inhibition; inhibition, % at 8.34 µM; T. cruzi beta-gal in NIH3T3, GalScreen luminescence, 90 h; 77,000 compounds, 5.9% hits;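 active = mean inhibition above about 93%, with at least 55% of replicates each passing it, limit read from the data, passing the limit was not always enough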
C diff growth – inhibitors of Clostridium difficile growth | growth activity, negative = inhibition, % at 16 µg/mL (by protocol) | 86,000 compounds, 0.25% hits | Clostridium difficile clinical isolate growth, OD600, 24 h; hits give low values;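 active = mean growth activity at or below -80% and every replicate also at or below -80%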;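 note: 0% = DMSO wells and -100% = levofloxacin 16 µg/mL wells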
Pf Dd2 growth – blocks growth of Plasmodium falciparum Dd2 parasites; P. falciparum Dd2 growth, SYBR Green, 72 h; hits give low values; activity change, % at 10 µM; 94,000 compounds, 2.3% hits; in the data active = activity change below about -80%
Starred values were filed as active, the others as inactive. Rows were chosen to be rich in hits. Some 6.7% of all compounds tested hit in one or more screens of this group.

How did COc1ccc(NC(=O)Nc2ccc3c(c2)C(=O)N(C)C[C@@H](OC)[C@H](C)CN[C@H](C)CO3)cc1 do in these assays?
Tcruzi prolif: -39.3; C diff growth: -12.3; Pf Dd2 growth: 0.9

How did C[C@@H]1CCCCO[C@@H](CN(C)C(=O)Nc2ccc3c(c2)OCO3)[C@@H](C)CN([C@@H](C)CO)C(=O)c2cc(NC(=O)Cc3ccccc3)ccc2O1 do in these assays?
Tcruzi prolif: 32.3; C diff growth: -0.2; Pf Dd2 growth: -83.5*

Results for C[C@@H]1CCCCO[C@H](CN(C)C(=O)Nc2ccc(C(F)(F)F)cc2)[C@@H](C)CN([C@H](C)CO)C(=O)c2cc(NC(=O)Cc3ccccc3)ccc2O1 ?
Tcruzi prolif: 88.5; C diff growth: 0.6; Pf Dd2 growth: -87.7*

What do the screens show for `CCCNC(=O)N1CC2(CCN(CC3CCCC3)CC2)c2c(n(C)c3cc(OC)ccc23)[C@@H]1CO`?
C diff growth: 4.0; Pf Dd2 growth: -16.2

What do the screens show for `COc1ccccc1-c1ccc2c(c1)[C@H]1[C@H](CCN1C(=O)C1CC1)[C@H](CO)N2`?
Tcruzi prolif: 87.8; C diff growth: -1.4; Pf Dd2 growth: -3.2

What do the screens show for `CCCNC(=O)C[C@H]1CC[C@@H]2[C@H](COC[C@@H](O)CN2C(=O)Nc2ccc(Cl)c(Cl)c2)O1`?
Tcruzi prolif: -93.4; C diff growth: 36.9; Pf Dd2 growth: -28.2

Results for COc1ccc2c3c([nH]c2c1)[C@@H](CO)N(C(C)=O)CC31CCN(Cc2cc(-c3ccccc3)on2)CC1 ?
C diff growth: -3.0; Pf Dd2 growth: -66.5

Results for CO[C@@H]1CN(C)C(=O)c2cc(NC(=O)Nc3ccc4c(c3)OCO4)ccc2OC[C@H](C)NC[C@H]1C ?
Pf Dd2 growth: 13.1

How did COCC(=O)N1CCC2(CC1)CN(Cc1cccc(OC)c1)[C@@H](CO)c1[nH]c3cc(OC)ccc3c12 do in these assays?
C diff growth: 3.4; Pf Dd2 growth: -91.6*

Results for O=C(C[C@@H]1CC[C@@H]2[C@H](COC[C@@H](O)CN2C(=O)c2ccncc2)O1)NC1CCC1 ?
Tcruzi prolif: 60.3; C diff growth: 8.8; Pf Dd2 growth: 6.8

Results for C[C@@H]1CN([C@H](C)CO)C(=O)c2cccc(NC(=O)CCCCCC(=O)Nc3ccccc3N)c2O[C@H]1CN(C)Cc1ccc(C(F)(F)F)cc1 ?
C diff growth: -10.3; Pf Dd2 growth: -91.7*

How did CO[C@H]1CN(C)C(=O)c2ccc(NC(=O)Nc3ccc(C(F)(F)F)cc3)cc2OC[C@H](C)NC[C@H]1C do in these assays?
Tcruzi prolif: 25.8; Pf Dd2 growth: -90.5*

How did C[C@@H]1CN([C@H](C)CO)C(=O)c2cc(NC(=O)CCC(F)(F)F)ccc2O[C@@H](C)CCCCO[C@H]1CN(C)Cc1ccc(Cl)c(Cl)c1 do in these assays?
Tcruzi prolif: 44.0; C diff growth: 1.8; Pf Dd2 growth: -83.2*

How did COc1ccc(CNC(=O)C[C@@H]2CC[C@@H](NC(=O)c3cccc(F)c3)[C@H](CO)O2)cc1 do in these assays?
Tcruzi prolif: 29.2; Pf Dd2 growth: 10.7

Results for C[C@@H]1CN([C@@H](C)CO)C(=O)c2cccc(NS(C)(=O)=O)c2O[C@@H]1CN(C)Cc1ccc(Oc2ccccc2)cc1 ?
C diff growth: 22.2; Pf Dd2 growth: -61.0

Results for CCCC#Cc1ccc2c(c1)O[C@@H](CN(C)C(=O)c1ccccc1F)[C@@H](C)CN([C@@H](C)CO)S2(=O)=O ?
Tcruzi prolif: 75.0; C diff growth: 18.4; Pf Dd2 growth: -83.4*

What do the screens show for `C[C@@H]1CN([C@@H](C)CO)C(=O)c2c(c3ccccc3n2C)-c2ccccc2CO[C@H]1CN(C)C(=O)Nc1ccc(-c2ccccc2)cc1`?
C diff growth: 8.4; Pf Dd2 growth: -90.7*

What do the screens show for `COc1ccc(S(=O)(=O)N(C)C[C@H]2OCCCC[C@@H](C)Oc3ccc(NS(=O)(=O)c4ccccc4)cc3C(=O)N([C@@H](C)CO)C[C@@H]2C)cc1`?
Tcruzi prolif: 88.7; C diff growth: -1.7

What do the screens show for `Cc1ccccc1S(=O)(=O)N[C@H]1CC[C@@H](CCn2cc(-c3ccc(F)cc3)nn2)O[C@@H]1CO`?
Tcruzi prolif: 28.3; Pf Dd2 growth: -8.5

What do the screens show for `O=C(c1cccc(F)c1)N1CCCCN2[C@H](C1)[C@@H](c1ccc(-c3ccc(F)cc3)cc1)[C@@H]2CO`?
Tcruzi prolif: 92.7; C diff growth: 45.0; Pf Dd2 growth: -2.3

What do the screens show for `CO[C@@H]1CN(C)C(=O)c2ccc(NC(=O)Cc3ccccc3)cc2OC[C@@H](C)N(CC2CC2)C[C@@H]1C`?
Tcruzi prolif: -5.2; Pf Dd2 growth: -22.8

How did CC(=O)N(C)C[C@H]1Oc2ncc(C#Cc3ccc(F)cc3)cc2C(=O)N([C@H](C)CO)C[C@H]1C do in these assays?
C diff growth: 3.7; Pf Dd2 growth: -13.5

What do the screens show for `Cc1ccc(-c2ccc3c(c2)O[C@@H](CN(C)C(=O)Nc2ccccc2)[C@@H](C)CN([C@H](C)CO)S3(=O)=O)cc1`?
C diff growth: 2.0; Pf Dd2 growth: -38.4

How did COc1cccc(C#Cc2ccc3c(c2)O[C@@H](CN(C)C(=O)c2ccccn2)[C@H](C)CN([C@H](C)CO)S3(=O)=O)c1 do in these assays?
Tcruzi prolif: 119.2*; C diff growth: -2.9; Pf Dd2 growth: -78.7

Results for N#C[C@@H]1[C@H](c2ccccc2-c2ccccc2F)[C@H](CO)N1C(=O)Cc1ccccc1 ?
C diff growth: -11.0; Pf Dd2 growth: 24.5

What do the screens show for `O=C(C1CCC1)N1CC[C@H]2[C@H](CO)Nc3ccc(C4=CCCCC4)cc3[C@H]21`?
C diff growth: -3.6; Pf Dd2 growth: -36.4

Results for CCC(=O)N1CCC2(CC1)CN(C(=O)c1cnccn1)[C@@H](CO)c1c2c2ccc(OC)cc2n1C ?
C diff growth: -0.9; Pf Dd2 growth: -3.3

How did C[C@@H]1CCCCO[C@H](CN(C)Cc2ccc(Cl)c(Cl)c2)[C@H](C)CN([C@@H](C)CO)C(=O)c2cc(NC(=O)Nc3ccccc3)ccc2O1 do in these assays?
Tcruzi prolif: 76.1; C diff growth: 7.8; Pf Dd2 growth: -84.9*

How did CCC(=O)N[C@@H]1CC[C@H](CC(=O)NCC2CC2)O[C@H]1CO do in these assays?
C diff growth: 6.9; Pf Dd2 growth: -9.4

How did C[C@@H]1CN([C@H](C)CO)C(=O)c2cc(NC(=O)Nc3ccc(F)cc3)ccc2O[C@@H](C)CCCCO[C@@H]1CN(C)S(=O)(=O)c1ccc(F)cc1 do in these assays?
Tcruzi prolif: 67.3; C diff growth: -9.0; Pf Dd2 growth: -79.8
